Screening data: PubChem BioAssay, National Center for Advancing Translational Sciences (NCATS)
Hits are enriched below; roughly 21% of the tested compounds scored in any of these assays.
Pf growth 48h = inhibits P. falciparum growth in the first generation, 48 h; P. falciparum luciferase growth in erythrocytes, 48 h; Potency, µM (series often up to 28.7 µM), for inactives: at the highest dose activity change, negative = inhibition, usual class: inhibitors; hit rate 5.9% among 310,000; AID 504832; note: potency is the fitted concentration of half-maximal effect; % is set by controls: 0 for no effect and ±100 for the full control effect
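Read-out is firefly luciferase luminescence from an integrated reporter in P. falciparum, so falling signal marks reduced parasite growth. Infected erythrocytes were at 2% hematocrit and 0.1% parasitemia (final) in Albumax-supplemented RPMI 1640.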
Pf growth 96h = P. falciparum growth inhibition at 96 hour, primary screen for plastid delayed-death inhibitors. Potency, µM (series often up to 28.7 µM), for the others: at the top dose activity change, negative = inhibition, actives largely listed as inhibitors. hit rate 6.9% among 320,000. AID 504834. P. falciparum luciferase reporter growth, 96 h; note: potency is the fitted concentration of half-maximal effect; % is set by controls: 0 for no effect and ±100 for the full control effect
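P. falciparum expressing integrated firefly luciferase, in erythrocytes at 2% hematocrit, 0.05% parasitemia, incubated with compounds 96 h at 37 C, 5% CO2. Growth inhibition read as loss of luminescence; two-generation exposure targets delayed-death apicoplast inhibitors.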
CHX counter = counter-screen hit for Shiga toxin inhibitors, cycloheximide; cell reporter, cycloheximide protein synthesis inhibition counterscreen; max response, %; hit rate 12% among 300,000; in the data active = max response mostly above about 13%, no sharp cut-off; inactive = mostly below about 14%; note: read at 38.3 µM for the half of the compounds with a filed dose; 0% is about no effect
Shiga inhibitor = inhibitors of Shiga toxin in Vero cells. inhibition, % at 38.7 µM. hit rate 9.2% among 290,000. AID 2315. Vero cells, Shiga toxin protein synthesis inhibition reporter; in the data active = inhibition mostly above about 28%, no sharp cut-off; inactive = mostly below about 43%; note: 0% is about no effect
* = called active by the depositor; i = inactive; ? = inconclusive; · = not tested or not shown. Unless noted, calls come from the whole dose curve; as a rule, active = well fitted inhibition curve with a large enough effect; inconclusive = small, poorly fitted or top-dose-only effect, or another doubt; inactive = no such curve, though single readings can be large or run the other way.

SMILES	Pf growth 48h	Pf growth 96h	CHX counter	Shiga inhibitor
CCOc1cc(NC(=S)Nc2ccccc2)c(OCC)cc1NC(=O)c1ccc(OC)cc1	12µM*	?	21*	10
CN(C)CCNc1ncnc2c1cnn2-c1ccc(Cl)cc1	·	?	30*	56
O=C(c1ccc(NS(=O)(=O)c2ccccc2)cc1)N1CCOCC1	-4%	19%	-4	-2
O=C(N=Nc1c(O)[nH]c2ccccc12)c1ccc(CN2CCOCC2)cc1	-1%	46%	6	9
Cc1nc2ccccc2cc1C(=O)N/N=C/c1cccs1	2%	19%	-3	-8
O=C(CSc1nc2ccccc2s1)N1c2ccccc2Sc2ccc(C(F)(F)F)cc21	15µM*	?	2	-8
CCOC(=O)c1sc(-c2ccccc2)nc1C	54%	?	34*	30
CCc1nc(NCCCN2CCOCC2)c2oc3ccccc3c2n1	?	5.9µM*	0	-9
CC1CCCCC1NC(=O)CNC(=O)c1ccco1 (stereo not drawn)	-6%	-18%	·	·
CNc1nc(N/N=C/c2ccc([N+](=O)[O-])cc2)nc(Nc2ccccc2)n1	3.3µM*	?	0	17
COc1ccc2ccc3c(c2c1)N=C[C@]1(O3)N(C)c2ccccc2C1(C)C	?	6.6µM*	-1	40
Cc1cnc(C)c(N2CCN(Cc3nc(-c4cccc(F)c4F)oc3C)CC2)n1	?	?	-3	8
COc1ccccc1CCNC(=O)C(=O)NCC1CCCN1S(=O)(=O)c1ccccc1 (stereo not drawn)	?	15µM*	·	·
Nn1c(SCc2ccccc2)nc2c(cnn2-c2ccccc2)c1=O	31%	0%	23*	76*
O=C(NCc1ccc2c(c1)OCO2)C1CCN(S(=O)(=O)N2CCOCC2)CC1	8%	3.7µM*	-3	-16
CCOC(=O)Cc1nn(Cc2nc(-c3ccc(C#N)cc3)cs2)c(=O)c2ccccc12	?	?	-1	-8
CCC(=O)N1CCc2cc(Br)cc(S(=O)(=O)CC(=O)OC)c21	?	15µM*	10	17
CCCCCC1C(=O)C[C@@H]2CCN3C(=O)CCC[C@H]1[C@H]23 (stereo partly drawn)	·	·	0	i
COCCNC(=S)N/N=C/c1c2ccccc2cc2ccccc12	6.6µM*	3.7µM*	7	40
CCC(=O)Nc1cccc(-c2cn3ccsc3n2)c1	112%	·	17	43
CCOC(=O)C1CCN(C(=O)N(CC)CC)CC1	4%	-15%	-1	-6
O=C(Nc1ccc(N2CCOCC2)cc1)C1CC1	35%	?	10	44
NC(N)=NCCC[C@H](NC(=O)[C@H](Cc1ccccc1)NC(=O)[C@@H]1CCCN1C(=O)[C@H](CO)NC(=O)[C@H](Cc1ccccc1)NC(=O)CNC(=O)[C@@H]1CCCN1C(=O)[C@@H]1CCCN1C(=O)[C@@H](N)CCCN=C(N)N)C(=O)O	·	·	-5	-6
Clc1ccc(/C=N/NC2=Nc3cccc4cccc2c34)cc1	157%	82%	24*	85*
O=C(Nc1nc2ccccc2s1)c1ccccc1	i	i	28*	91*
SMILES	Pf growth 48h	Pf growth 96h	CHX counter	Shiga inhibitor
CCOc1ccc(C(=O)NC(Cc2ccccc2)C(=O)OC)cc1 (stereo not drawn)	163%	128%	41*	73*
C=CCCC(=O)N1CCCC(Cc2cccc(Cl)c2)(C(=O)OCC)C1 (stereo not drawn)	-28%	12µM*	9	-35
CCCCC(O)(c1ccc(CC)cc1)C(CN1CCOCC1)c1ccccc1 (stereo not drawn)	1.9µM*	-7%	-1	-9
O=C1Nc2ccc(Br)cc2/C1=C/c1ccc(C(=O)O)cc1	7%	-4%	-6	-3
Cc1cccc(OCCC(=O)Nc2ccc(F)c(Cl)c2)c1	27%	32%	7	-5
Cc1ccc(CN2CC(C(=O)Nc3ncccc3C)CC2=O)cc1 (stereo not drawn)	-7%	43%	-3	-6
Cc1cccc(-c2noc(CNC(=O)c3ccoc3C)n2)c1	12%	-2%	11	8
COc1ccccc1-c1sc2cc3c(cc2c1C#CC1(O)CCCCC1)OCO3	?	4.7µM*	·	·
Cc1ccc(NC(=O)CNS(=O)(=O)c2cccs2)cc1F	32%	·	80*	79*
O=C(CCN1C(=O)[C@@H]2Cc3ccccc3CN2C1=O)N[C@H](Cc1ccccc1)C(=O)O	48%	46%	-1	16
CCOC(=O)c1c(C)n(-c2ccc(C)cc2)c2ccc(OCC(O)CN3CCN(C)CC3)cc12 (stereo not drawn)	9.3µM*	123%	-5	-30
O=C(O)c1ccc(S(=O)(=O)N2CCCC2)cc1	-1%	?	-2	-5
O=C1C(=O)N(C/C=C/c2ccccc2)c2ccccc21	9%	30%	-1	-9
CCNc1c(NCC)c(=O)c1=O	-1%	3%	-3	-13
Cc1ccc(-n2c(C)cc(C)c(C#N)c2=O)cc1	2%	-20%	0	-7
COc1ccc(NC2CCCN(C(=O)CCC(=O)c3ccc(F)cc3)C2)cc1 (stereo not drawn)	?	-5%	47*	72
O=C(N/N=C/C(Br)=C\c1ccccc1)c1n[nH]c2c1CCC2	·	-11%	64*	111*
C=CCCN(Cc1ccc(OC)cc1)S(=O)(=O)c1ccccc1Br	·	·	-4	27
CCOC(=O)c1c(-c2ccccc2)oc2ccc(OCC(O)CNCCN(C)C)cc12 (stereo not drawn)	2.1µM*	?	-15	-25
CCN(Cc1ccc(N(C)C)cc1)C(C)C(=O)Nc1ccc(S(=O)(=O)N2CCCC2)cc1 (stereo not drawn)	-7%	-19%	·	·
O=C(/C=C/c1c(F)cccc1Cl)N1CCOCC1	86%	59%	48*	51*
CC[C@@](C)(NS(=O)(=O)OCC(Cl)(Cl)Cl)c1ccccc1	24%	22%	-1	-4
O=C(NC1CCCCCCC1)c1cc(F)c(F)cc1Cl	54%	?	26*	83*
CCn1c(=O)c2cc(C(=O)N3CCOCC3)sc2c2ccccc21	·	?	-6	-14
COc1cc(CN(C(=S)NCC(=O)NC2CC2)C2CCCC2)cc(OC)c1OC	-30%	13%	-2	-2
SMILES	Pf growth 48h	Pf growth 96h	CHX counter	Shiga inhibitor
Cc1nn(-c2ccccc2)c(C)c1/C=N/NC(=O)c1cc(-c2ccccc2)n[nH]1	15µM*	9.3µM*	7	14
COCc1c(C(=O)N/N=C/c2c[nH]c3ccccc23)nnn1-c1nonc1N	10%	?	-3	30
Cc1ccc2nc(-c3ccc(N4C(=O)CC(N5CCCC(C)C5)C4=O)cc3)sc2c1 (stereo not drawn)	71%	41%	70*	143*
Cc1occc1C(=O)N(Cc1nc(-c2ccccc2)no1)C(C)C	-26%	11%	12	-1
Cc1cc(C)n(-c2ccc(C(=O)Nc3ccc(C)c(S(=O)(=O)N4CCOCC4)c3)cc2)n1	?	?	10	8
Fc1ccc(-c2nnc(-c3ccc(Cl)cc3Cl)o2)cc1	172%	19%	22*	43*
O=c1cc(Cn2ccnc2)c2cc(O)ccc2o1	5%	11%	-9	-3
